Values joined by “and” are separate entries in the source; they are usually repeats but may differ in a detail not shown here. Equal values may be shown once. Results filed as inconclusive are left out. Where a call stands in place of a potency, no number is given. A number with no mark means an inactive call. Active and inactive are the calls of the source. Calls follow the shape of the dose curve; as a rule, active = well fitted activation curve with a large enough effect in the repeat runs; inconclusive = weak or mixed curves; inactive = flat fitted curve, though single readings scatter.
test: Caspase-3/7 induction in HepG2 cells by small molecules, qHTS assay (AID 1346978); details: HepG2 caspase-3/7 activation, Caspase-Glo luminescence, 17 h; series mostly up to 92.4 µM; also: nearly all actives have a fitted effect of over 15% in size
Description: National Center for Advancing Translational Sciences [NCATS] NIH Chemical Genomics Center [NCGC] U.S. Environmental Protection Agency [EPA] National Institutes of Environmental Health Sciences [NIEHS] National Toxicology Program [NTP] Assay overview: Apoptosis is a process of programmed cell death and plays a central role in the development of multicellular organisms. It is a highly regulated process and induces cell death by activating caspases, which are the members of cysteine aspartic acid-specific protease (caspase) family. Caspases involved in apoptosis are classified by their mechanism of action as initiator caspases (caspase-2, -8, -9 and -10) and executioner caspases (caspase-3, -6, and -7). Inhibition of apoptosis results in number of cancers, autoimmune diseases, inflammatory diseases and viral infection. To identify small molecule compounds that induce apoptosis, a homogeneous, luminescent Caspase-Glo 3/7 assay was used. Wild type HepG2 cells were used to screen Tox21 libraries for identifying caspase-3/7 activity inducers.
Assay Protocol Summary: HepG2 cells were dispensed at 2,000 per well in 5uL of culture medium into white solid bottom 1536-well plates (Corning Life Sciences, Corning, NY) using a Multidrop Combi (Thermo Scientific, Waltham, MA) dispenser. The assay plates were incubated at 37 C and 5% CO2 for 5hr, and then 23nL of compounds dissolved in DMSO and positive control were transferred using a Pintool station (Wako, San Diego, CA). The assay plates were incubated at 37C and 5% CO2 for 17hr. For caspase-3/7 activity read, 4uL of Caspase-Glo 3/7 reagent (Promega Corporation, Madison, WI) was added to each well of the assay plates using Flying Reagent Dispenser (FRD, Aurora Discovery, San Diego, CA) and incubated the assay plates at room temperature for 30min. The luminescence signal was quantified using a ViewLux plate reader (Perkin Elmer, Shelton, CT).
Potency is read from the fitted curve at half-maximal effect.

| Compound | Potency | caspase activation |
| --- | --- | --- |
| CCCCCCOc1cc(C)c(O)c(C)c1C | 49.2 µM (active) |  |
| COC(=O)[C@]1(C)CCC[C@@]2(C)[C@H]1CC=C1C=C(C(C)C)CC[C@@H]12 | inactive |  |
| C[Si](C)(C)Cl | inactive |  |
| CC(C)c1ccccc1N | inactive |  |
| CC1CCCCC1 | inactive |  |
| Cc1ccc(N)cc1O | inactive |  |
| CC(C)(C)CC(C)(C)c1ccccc1O | 48.8 µM (active) |  |
| C=C1C(C)(C)[C@@]2(Cl)C(Cl)[C@]1(Cl)C(Cl)(Cl)C2(Cl)Cl (stereo not given in full) | inactive |  |
| CCNc1nc(NC(C)CC)nc(OC)n1 (stereo not given) | inactive |  |
| NCCCCCCNCCCCCCN | inactive |  |
| CCC(C)c1ccccc1 (stereo not given) | inactive |  |
| CC1=C(/C=C/C(C)=C/C=C/C(C)=C\C=O)C(C)(C)CCC1 | inactive |  |
| C=CC(C)C#N (stereo not given) | inactive |  |
| O=C(O)CC(=O)O | inactive |  |
| CCCCCCCCC(C)=O | inactive |  |
| CCN(CC)c1ccc(N)cc1 | inactive |  |
| CN(C)CCOC(c1ccccc1)c1ccccc1 (tested in a mixture with another compound) | inactive |  |
| Cn1cccc1 | inactive |  |
| CCCSS/C(CCO)=C(\C)N(C=O)Cc1cnc(C)nc1N | inactive |  |
| COc1cc(C(C)C)c2c(c1)S(=O)(=O)N(COc1cc(=O)n3cccc(OCCN4CCCCC4)c3n1)C2=O |  | 0.878% [at 19 µM] |

| Compound | Potency | caspase activation |
| --- | --- | --- |
| CC(=O)Nc1ccc(O)cc1 | inactive |  |
| CCCCOC(=O)C(C)CC (stereo not given) | inactive |  |
| CCOC(/C=C(\C)CCC=C(C)C)OCC | inactive |  |
| CC1=CP(=O)(c2ccccc2)CC1 (stereo not given) | inactive |  |
| C[C@H]1O[C@@H](O[C@H]2[C@@H](O)C[C@H](O[C@H]3[C@@H](O)C[C@H](O[C@H]4CC[C@@]5(C)[C@H](CC[C@@H]6[C@@H]5C[C@@H](O)[C@]5(C)[C@@H](C7=CC(=O)OC7)CC[C@]65O)C4)O[C@@H]3C)O[C@@H]2C)C[C@H](O)[C@@H]1O | inactive |  |
| CCOC(=O)COc1ccc(C)cc1 | inactive |  |
| Clc1ccc(C(Cn2ccnc2)OCc2ccsc2Cl)c(Cl)c1 (stereo not given) | inactive |  |
| CC(C)=CCCC(C)CCOC(=O)C(C)C (stereo not given) | inactive |  |
| CN1[C@@H]2CC[C@@H]1CC(OC(=O)C(CO)c1ccccc1)C2 (stereo not given in full) | inactive |  |
| CC(C)CCOCCC(C)C | inactive |  |
| Oc1ccc(-c2ccccc2)c(Cl)c1 | inactive |  |
| Cc1cc(Nc2ccc(O)cc2)ccc1N | inactive |  |
| CCCCCCCCCCCCOC(=O)c1cc(O)c(O)c(O)c1 | 60.9 µM (active) and 68.6 µM (active) |  |
| Clc1ccc(C(c2ccccc2Cl)C(Cl)Cl)cc1 (stereo not given) | inactive |  |
| CO[Si](CCC1CCC2OC2C1)(OC)OC (stereo not given) | inactive |  |
| ClC/C=C\CCl | inactive |  |
| S=C(SSSSSSC(=S)N1CCCCC1)N1CCCCC1 |  | 0.0321% [at 19 µM] |
| CC(CN(C)C)CN1c2ccccc2CCc2ccccc21 (stereo not given) | inactive |  |
| Oc1cc2ccccc2cc1O | inactive |  |
| O=C1c2c(O)ccc([N+](=O)[O-])c2C(=O)c2c([N+](=O)[O-])ccc(O)c21 | inactive |  |
